The campaign covered roughly 65,000 compounds. About 360 (0.55%) were called active. This is one part of a sample in which actives are shown more often than they occur. Values without a mark were called inactive.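 How the source made its calls: active means inhibition above the mean inhibition of all tested compounds plus 3 SD (cut at about 48% in these data); inactive means the rest.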

The target in the assay is Steroidogenic factor 1 (Homo sapiens) (UniProt Q13285). The assay is described as follows: inhibitors of human SF-1, primary screen, cell-based, CHO-K1, Gal4-SF-1 LBD, luciferase luminescence (AID 525).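 Further: 0% = SF-1 transfected cells with DMSO and 100% = mock-transfected cells lacking SF-1.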 The settings on record: CHO-K1 Gal4-SF-1 LBD luciferase reporter; at 10 µM; hits give high values. (In general: Reporter assays use an easily measured gene product as a stand-in for the process of interest.)
Chain of Steroidogenic factor 1 (Homo sapiens) (Q13285 whole entry, looked up, the tested form may be a part): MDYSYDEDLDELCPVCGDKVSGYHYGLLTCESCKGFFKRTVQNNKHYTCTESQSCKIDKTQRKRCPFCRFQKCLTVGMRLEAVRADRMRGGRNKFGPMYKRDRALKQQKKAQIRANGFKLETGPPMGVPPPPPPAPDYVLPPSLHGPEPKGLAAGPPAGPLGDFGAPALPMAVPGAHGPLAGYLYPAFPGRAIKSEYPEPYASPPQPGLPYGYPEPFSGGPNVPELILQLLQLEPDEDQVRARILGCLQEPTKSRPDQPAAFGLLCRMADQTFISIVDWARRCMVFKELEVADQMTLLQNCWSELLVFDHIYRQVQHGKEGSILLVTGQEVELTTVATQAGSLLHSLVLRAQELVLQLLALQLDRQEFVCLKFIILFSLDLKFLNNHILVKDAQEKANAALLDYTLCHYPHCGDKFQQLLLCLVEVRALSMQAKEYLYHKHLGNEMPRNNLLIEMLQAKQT
As for `N#Cc1ccc(OCCN2C(=O)NC3(CCSC3)C2=O)cc1` (centres undefined), the inhibition is -12.8%.
As for `CC(=O)c1c(N2CCOCC2)nc(=S)n(-c2cc(C)ccc2C)c1C`, the figure is -0.4%; as for `Cn1c(=O)c2c(nc(SCC(=O)Nc3ccccc3N3CCCCC3)n2C)n(C)c1=O`, -2.8%.
On to `Fc1ccc2[nH]c3c(N4CCN(Cc5ccc6c(c5)OCO6)CC4)ncnc3c2c1`, for which the inhibition was 83.3% (active).
As for `COC(=O)Cn1cc(C(=O)c2cccs2)c2ccccc21`, the figure is 2.8%; as for `COc1cccc(CN2C(=O)CCC2(C)C(=O)NC2CCCCCC2)c1` (centres undefined), -6.9%.
As for `CC(C)Cc1cc(C(=O)NCCc2ccccc2)no1`, the figure is -80.7%; as for `COCc1cc(C)nc(Nc2cc(C)ccc2C)c1C#N`, 3.4%.
As for `COc1ccc(C)c2sc(=NC(=O)c3ccc(C#N)cc3)n(C)c12`, the figure is -42.4%; as for `COC(=O)c1ccc(NCC(=O)c2ccccc2)cc1`, -68.7%; as for `CC(C)C(c1nnnn1Cc1ccccc1)N1CCC(C(N)=O)CC1` (centres undefined), 7.4%.
As for `CCOc1cc(C(=S)N2CCOCC2)ccc1O`, the inhibition is 3.9%.
As for `COC(=O)c1ccc(NC(=O)C(C)N2C(=O)c3ccccc3C2=O)cc1` (centres undefined), the figure is -11.5%; as for `COc1ccc(-c2cn3ccsc3n2)cc1`, -53.3%.
As for `COc1ccccc1N1CC(O)=C(c2nc3ccccc3s2)C1=N`, the figure is -13.3%; as for `O=C(Cn1cnc2c(cnn2-c2ccccc2)c1=O)NCc1ccccc1`, -70.3%.
As for `Cc1noc(COc2ccccc2OCC(O)CNC(C)(C)C)n1` (centres undefined), the figure is 0.5%; as for `Cn1c(=O)c2cn(-c3cccc4ccccc34)cc2n(C)c1=O`, -21.5%.
Take `O=C1CCC(Cc2ccccc2)N1` (centres undefined): the inhibition was 7.6%.
As for `O=C(OC1CCOC1=O)c1ccc(-c2nc3ccccc3s2)s1` (centres undefined), the figure is 59.9% (active); as for `COC(=O)c1sc(NC(=O)c2csc3c2CCCC3)nc1C`, -50.9%.
As for `Cn1c(=O)c2c(nc(SCCNS(=O)(=O)c3ccccc3)n2C)n(C)c1=O`, the figure is 13.3%; as for `O=C(NCc1ccccn1)Nc1ccc(F)cc1`, -14.7%; as for `COc1ccc(-c2nc(-c3ccccc3)no2)c(OC)c1`, 82.9% (active).
As for `Cc1cccc(CC(=O)Nc2c3c(nn2-c2cccc(Cl)c2)CS(=O)C3)c1` (centres undefined), the figure is 13.6%; as for `CN(C)c1ccc(CNC23CN4CN(CN(C4)C2)C3)cc1`, 14.1%; as for `CCCCOc1ccc(-c2ncc(C(=O)OCC)c(N)n2)cc1`, -49.8%.
On to `CC[C@H]1CN2CCc3cc(OC)c(OC)cc3[C@@H]2C[C@@H]1C[C@H]1NCCc2cc(OC)c(OC)cc21`, for which the inhibition is 96% (active).
On to `COCCN(CC(=O)Nc1ccccc1C)S(=O)(=O)c1ccc(S(=O)(=O)N2CCCC2)cc1`, for which the inhibition was 0.4%.
As for `O=C(CSCc1cccs1)N1CCCC1`, the inhibition was -60.5%.
Take `O=C(c1cnn2ccccc12)N1CCc2ccccc21`: the inhibition is -111%.
As for `O=C(Nc1ccccc1F)c1cc(S(=O)(=O)N2CCCCC2)cs1`, the figure is 4.9%; as for `Cc1cccc(NC(=O)CSC(N)=O)c1C`, 9.5%.
As for `Cc1cnc(NC(=O)CSc2nnc(-c3ccccc3)n2Cc2ccccc2)s1`, the figure is 13.7%.
Take `COc1ccccc1-c1cc(C(=O)N2CCCCC2)no1`: the inhibition was -82.1%.
As for `CCOC(=O)N1CCN(C(=O)C2CCCN(c3ncnc4c3sc3cccc(F)c34)C2)CC1` (centres undefined), the figure is 2.8%; as for `CN(C(=O)c1ccccn1)c1nnc(-c2ccccn2)s1`, -56.6%.
As for `COc1ccc(N2CCN(C(=O)CSc3ncnc4c3cnn4-c3ccc(OC)cc3)CC2)cc1`, the figure is -9%.
As for `CC(C)C(=O)Nc1cccc(C(=O)Nc2ccc3c(c2)OCO3)c1`, the figure is -55%.
In the case of `O=C(CN1CCN(c2ccccn2)CC1)NCc1cccs1`, the inhibition was -7.1%.
As for `NC(=O)CCCC1=NS(=O)(=O)c2ccccc2N1`, the figure is 10.1%; as for `c1cc(-n2cnnn2)ccc1NC1=NCCC1`, 9.1%; as for `COc1ccc(-c2noc(-c3cccc(OC)c3OC)n2)cc1OC`, -100%.
For `O=C(Nc1ccc(-c2nnc(-c3ccccc3)o2)cc1)C1CCCO1` (centres undefined), the inhibition is -65.9%.
Consider `Cc1cccc(NC(=O)c2ccc3ccccc3n2)n1`, for which the inhibition was -98.6%.
As for `Cn1nnc2cc(C(=O)NCCC3=CCCCC3)ccc21`, the figure is -49.9%; as for `CS(=O)(=O)c1ccc2nc(NC(=O)CN3CCCCCC3)sc2c1`, 3.7%.
As for `COc1ccc(C(CC(=O)O)NC(=O)Cc2ccccc2)cc1` (centres undefined), the figure is 10.8%; as for `O=C(Oc1ccc(-c2nc(-c3ccccn3)no2)cc1)c1ccccc1`, 49.6% (active); as for `CCOc1ccccc1-n1c(SCC(=O)NCc2ccco2)nnc1-c1ccncc1`, 6.1%.
As for `CC(C)COC(=O)c1ccc(NC(=O)C2C3C=CC(C3)C2C(=O)O)cc1` (centres undefined), the figure is -63.7%; as for `COc1ccc(CC(=O)Nc2ccc(-c3nnc(-c4ccccc4)o3)cc2)cc1`, 59.5% (active); as for `O=C(CN1C(=O)C2C3C=CC(C3)C2C1=O)NCC1COc2ccccc2O1` (centres undefined), -7.1%.
As for `Clc1cccc(Cl)c1Cn1nnc(-c2cccs2)n1`, the inhibition is -50.8%.
As for `COc1ccc(N2CC(C)Cn3c2nc2c3c(=O)n(Cc3ccccc3F)c(=O)n2C)c(OC)c1` (centres undefined), the figure is -2.3%; as for `COc1ccc(N2CCN(CCNC(=O)CCN3C(=O)COc4ccccc43)CC2)cc1`, 11.5%; as for `COc1cc(Cl)c(C)cc1NC(=O)CSc1nnc(-c2cccnc2)n1Cc1ccco1`, -10.6%.
As for `CCCNC(=O)C1CC(=O)N(c2ccc(OCC(=O)Nc3cccc(C)c3C)cc2)C1` (centres undefined), the figure is -1%; as for `Cc1noc(NS(=O)(=O)c2ccc(N3CC(O)=C(c4ccccc4)C3=N)cc2)c1C`, 10.1%.
As for `COc1ccccc1NC(=O)CSc1nnc(Cc2cccn2C)n1-c1ccc(F)cc1`, the figure is 16.2%; as for `O=C(COc1ncnc2ccccc12)NC(=O)NCc1ccccc1`, 2.4%.
For the molecule `O=C(Nc1cccc(Cl)c1)OCc1ccccn1`, the inhibition is -33.6%.
`COc1ccc(-c2cc(C(=O)NC(C(=O)O)C(C)C)c(C)o2)cc1OC` (centres undefined): the inhibition was -56.5%.
As for `O=C(NCCCN1CCN(C2CCCCC2)CC1)Nc1ccccc1C(F)(F)F`, the figure is -13.5%.

As usually defined, the inhibition is the drop in the measured response relative to a control, in per cent.

Values taken from PubChem BioAssay AID525 (The Scripps Research Institute Molecular Screening Center, 2006).
